Among the data in PubChem BioAssay AID1645838 (ICCB-Longwood Screening Facility, Harvard Medical School, 2021) are z-score, cell count and outcome values, retold here.

Several values for one entry are separate records, joined by “and”; a condition that tells them apart may be missing. Equal entries are not always repeated. Hit rate of the full screen: of about 2,000 compounds, about 100 (5%) were called active. No stated cut-off is given here; in the data, active means z-score above about 2; inactive means the rest. What follows is part of a selection rich in actives, with near analogues and random picks from the rest. A structure can be active in one record and inactive in another.

The nature of the assay: modulators of mitochondrial supercomplex assembly, cell-based, luminescence, Hoechst nuclei count (AID 1645838).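 On all read-outs here: control cybrid cells.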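 On z-score: higher means more mitochondrial supercomplex formation.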 The following applies: Cells, luminescence/Hoechst cell count ratio, supercomplex reporter; for z-score: stronger effect = higher value; for cell count: measured here: cell number, Hoechst nuclei count; for outcome: library stock 10 mM.
[1] abbreviates: library stock concentration (final well concentration not given) 46 uM.
Where [2] appears, read: library stock concentration (final well concentration not given) 278 uM.
The mark [3] stands for this setting: library stock concentration (final well concentration not given) 1.67 mM.
Where [4] appears, read: library stock concentration (final well concentration not given) 10 mM.
The mark [5] stands for this setting: library stock concentration (final well concentration not given) 80 uM.
[6] abbreviates: library stock concentration (final well concentration not given) 400 uM.
[7] abbreviates: library stock concentration (final well concentration not given) 2 mM.

As to `CC(C)(C)CC1NC(C(=O)NC2CCC(O)CC2)C(c2cccc(Cl)c2F)[C@]12C(=O)Nc1cc(Cl)ccc12` (stereo partly specified), the z-score was -0.637 (inactive) under setting [1], -0.742 (inactive) under setting [2], -0.98 (inactive) under setting [3] and -1.86 (inactive) under setting [4]. Besides, the cell count under setting [1] was 7790, the cell count under setting [2] came out at 7430, the cell count under setting [3] was 8360 and the cell count under setting [4] amounted to 7510.

Take `CC(C)(C)C(O)C=Cc1ccc2c(c1)OCO2` (stereo unspecified): the z-score runs as follows: under setting [5], 0.0878 (inactive); under setting [6], 0.509 (inactive); under setting [7], 0.124 (inactive); under setting [4], 0.138 (inactive). Moreover, the cell count runs as follows: under setting [5], 5100; under setting [6], 4800; under setting [7], 5050; under setting [4], 5260.

On to `CN1CCN(CCOc2cc(OC3CCOCC3)c3c(Nc4c(Cl)ccc5c4OCO5)ncnc3c2)CC1`, for which the outcome was “inactive; censored for cell count”. For the same molecule, under setting [5], the z-score is 0.0594 (inactive) and -0.195 (inactive); the cell count is 4300 and 6110. Moreover, under setting [6], the z-score is 0.376 (inactive) and 0.19 (inactive); the cell count is 4050 and 5610. Under setting [7], the z-score is 1.62 (inactive) and 2.74 (active); the cell count was 3190 and 3140.

With `O=C1C(c2ccccc2)N(c2ccc(Br)cc2)C(=O)N1c1ccc(Br)cc1` (stereo unspecified), the z-score is -0.397 (inactive) and the cell count amounted to 4960.

As for `CC#CCC(C)C(O)C=CC1C(O)C[C@@H]2CC(=CCCCC(=O)O)C[C@@H]12` (stereo partly specified), the z-score by setting is: under setting [5], -0.0626 (inactive); under setting [6], -0.295 (inactive); under setting [7], 0.193 (inactive); under setting [4], 0.43 (inactive). In addition, the cell count under setting [5] is 5530, the cell count under setting [6] came to 5750, the cell count under setting [7] was 5230 and the cell count under setting [4] turned out to be 4650.

Consider `Cn1cc(-c2ccc3c(c2)CCN3C(=O)Cc2cccc(C(F)(F)F)c2)c2c(N)ncnc21`, for which the z-score under setting [1] was -0.404 (inactive), the z-score under setting [2] was -0.312 (inactive), the z-score under setting [3] was -0.398 (inactive) and the z-score under setting [4] was 0.717 (inactive). The cell count under setting [1] worked out at 6450, the cell count under setting [2] came to 6260, the cell count under setting [3] turned out to be 6230 and the cell count under setting [4] stood at 4040.

In the case of `Nc1ncnc2c1c(-c1ccc(Oc3ccccc3)cc1)cn2C1CCCC1`, the z-score was 0.00446 (inactive) under setting [5], 0.328 (inactive) under setting [6], 0.396 (inactive) under setting [7] and 0.246 (inactive) under setting [4]. Further, the cell count under setting [5] amounted to 4810, the cell count under setting [6] came to 4230, the cell count under setting [7] came out at 4080 and the cell count under setting [4] is 3660.

On to `COc1cccc(-c2cn(-c3ccc(CCN4CCC(O)CC4)cc3)c3ncnc(N)c23)c1`, for which the z-score is -0.0662 (inactive) under setting [1], -0.203 (inactive) under setting [2], 0.503 (inactive) under setting [3] and 6.01 (active) under setting [4]. Besides, the cell count was 6890 under setting [1], 6710 under setting [2], 6410 under setting [3] and 2860 under setting [4].

In the case of `CCCCCC(O)CCC1C(O)C[C@H]2Cc3c(cccc3OCC(=O)O)C[C@@H]12` (stereo partly specified), the z-score runs as follows: under setting [5], -0.232 (inactive); under setting [6], -0.452 (inactive); under setting [7], -0.204 (inactive); under setting [4], -0.825 (inactive). Besides, the cell count runs as follows: under setting [5], 6220; under setting [6], 5860; under setting [7], 5910; under setting [4], 6040.

As for `CCCCC/C=C\C/C=C\CCCCCCCC(=O)OCC(COC(=O)CCCCCCCCCCCCCCC)OC(=O)CCCCCCC/C=C\CCCCCCCC` (stereo unspecified), the z-score is 0.273 (inactive) and the cell count turned out to be 5490.

Regarding `COC(=O)C(NC(=O)c1cc(-c2ccccc2)nc2ccccc12)c1ccccc1` (stereo unspecified), the z-score reads like this: under setting [1], -0.299 (inactive); under setting [2], -0.209 (inactive); under setting [3], -0.176 (inactive); under setting [4], -0.0618 (inactive). In addition, the cell count under setting [1] was determined as 6610, the cell count under setting [2] stood at 6570, the cell count under setting [3] worked out at 6890 and the cell count under setting [4] stood at 6540.

For the molecule `CCCC(=O)Nc1nc(-c2ccccc2)cc(-c2ccccc2)n1`, the z-score was -0.0977 (inactive) under setting [5], 0.0694 (inactive) under setting [6], -0.49 (inactive) under setting [7] and -0.335 (inactive) under setting [4]. Moreover, the cell count under setting [5] came to 5390, the cell count under setting [6] came out at 5300, the cell count under setting [7] came out at 4980 and the cell count under setting [4] was found to be 5140.

As to `O=C(Nc1nnc(-c2ccco2)o1)c1cc(-c2ccccc2)nc2ccccc12`, the z-score was 0.451 (inactive) under setting [1], 0.815 (inactive) under setting [2], 0.151 (inactive) under setting [3] and 2.24 (active) under setting [4]. Further, the cell count under setting [1] came to 6600, the cell count under setting [2] was found to be 6010, the cell count under setting [3] is 6640 and the cell count under setting [4] stood at 4920.

For `CCCC/C=C/C=C/C=C\CCCCCCCC(=O)OC`, the z-score was 0.121 (inactive) and the cell count amounted to 4950.

Regarding `O=C(O)CCC/C=C\C[C@@H]1C(=O)C[C@@H](O)[C@@H]1/C=C/[C@@H](O)CCc1ccccc1`, the z-score was 0.113 (inactive) and the cell count was found to be 5100.

As for `O=C1C(Cc2ccc(O)cc2)N2C(=O)CCN(C(=O)NCc3ccccc3)C2CN1Cc1cccc2ccccc12` (stereo unspecified), the z-score was -0.329 (inactive) under setting [1], -0.452 (inactive) under setting [2], -1.5 (inactive) under setting [3] and -0.675 (inactive) under setting [4]. For the same molecule, the cell count by setting is: under setting [1], 7210; under setting [2], 7220; under setting [3], 7090; under setting [4], 4220.

`CN(C)CCC1(c2ccc(Cl)cc2)Cc2ccccc2C(=O)O1` (stereo unspecified): the z-score is -0.548 (inactive) under setting [1], -0.51 (inactive) under setting [2], -0.496 (inactive) under setting [3] and 0.011 (inactive) under setting [4]. Also, the cell count runs as follows: under setting [1], 6980; under setting [2], 6360; under setting [3], 6480; under setting [4], 6170.

As for `C=C(C)[C@@H]1CCC(C)=C[C@H]1c1c(O)cc(C)cc1O`, the z-score was -0.799 (inactive) and the cell count amounted to 5690.

On to `Nc1nc2c([nH]c(=O)n2[C@@H]2O[C@H](CO)[C@@H](O)[C@H]2O)c(=O)[nH]1`, for which the z-score was -0.949 (inactive) and the cell count is 5870.

Consider `COc1cc(NC(=O)c2ccc(-c3ccc(Cl)cc3)o2)cc(OC)c1`, for which the z-score under setting [1] is -0.316 (inactive), the z-score under setting [2] was 0.0249 (inactive), the z-score under setting [3] is -0.417 (inactive) and the z-score under setting [4] was -1 (inactive). The cell count runs as follows: under setting [1], 6650; under setting [2], 6230; under setting [3], 6670; under setting [4], 6710.

On to `NC(=O)c1cccc(-c2cccc(OC(=O)NC3CCCCC3)c2)c1`, for which the z-score is -0.595 (inactive) and the cell count was 5600.

Turning to `COc1cccc(-c2ccc(NC(=O)C3=C(C(=O)O)CCC3)c(F)c2)c1`, the z-score is 0.0997 (inactive) under setting [1], 0.11 (inactive) under setting [2], -0.285 (inactive) under setting [3] and 7.02 (active) under setting [4]. The cell count stood at 6810 under setting [1], 6860 under setting [2], 6660 under setting [3] and 3760 under setting [4].

On to `C[C@@H](O)CCC[C@H](O)/C=C/C1=C(C/C=C\CCCC(=O)O)C(=O)CC1`, for which the z-score is -0.229 (inactive) and the cell count amounted to 5100.

For `c1ccc(Cc2ccncc2)cc1`, the z-score runs as follows: under setting [5], -0.46 (inactive); under setting [6], -0.111 (inactive); under setting [7], -0.201 (inactive); under setting [4], -0.169 (inactive). Moreover, the cell count runs as follows: under setting [5], 5970; under setting [6], 5030; under setting [7], 5260; under setting [4], 5220.

Consider `CC/C=C\C/C=C\C/C=C\CCCCCCCC(=O)O`, for which the z-score was -0.381 (inactive) and the cell count was determined as 5900.

`CCCCCCCCCCCC(=O)CC(=O)N[C@H]1CCOC1=O`: the z-score is -0.866 (inactive) and the cell count came out at 5800.

Consider `CCCCC[C@H](O)/C=C/[C@H]1CC[C@@H](O)[C@@H]1CCCCCCC(=O)O`, for which the z-score was 0.234 (inactive) and the cell count worked out at 5240.

With `CC1COCCN1c1cc(C2(S(C)(=O)=O)CC2)nc(-c2cccc3[nH]ccc23)n1` (stereo unspecified), the outcome is “inactive; censored for cell count”. Under setting [5], the z-score is -0.307 (inactive) and the cell count came out at 5900. Under setting [6], the z-score was -0.152 (inactive) and the cell count worked out at 5550. Besides, under setting [7], the z-score was 2.1 (active) and the cell count turned out to be 2180.

For the molecule `CCCCC[C@H](O)/C=C/[C@H]1[C@H](O)CC(=O)[C@@H]1CC(=O)CCCCC(=O)O`, the z-score is 0.036 (inactive) and the cell count was found to be 5230.

Take `CN(C)C1CCc2[nH]c3ccc(NC(=O)c4ccc(F)cc4)cc3c2C1` (stereo unspecified): the z-score is, setting by setting: under setting [1], -0.478 (inactive); under setting [2], -0.381 (inactive); under setting [3], -0.318 (inactive); under setting [4], -0.368 (inactive). Also, the cell count under setting [1] stood at 6480, the cell count under setting [2] came out at 6070, the cell count under setting [3] amounted to 6670 and the cell count under setting [4] amounted to 6110.
